In the library only some 3% were active in any assay of this set; here they are far more common.
MITF TRPM1 HTS – increases MITF-driven TRPM1 promoter luciferase signal. SK-MEL-5 TRPM1-promoter luciferase, 24 h; % of positive control, neutral wells = 0. activation, % at 12.5 µM. 300,000 tested, 0.75% active. AID 588334;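 active = mean activation of at least 80% with every replicate also reaching 80%; inconclusive = mean reaches 80% but some replicate falls short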
MITF TRPM1 inh – MITF TRPM1 promoter inhibition in SK-MEL-5 cells. SK-MEL-5 TRPM1 promoter luciferase, 24 h. inhibition, % at 12.5 µM. 330,000 tested, 0.83% active. AID 488899;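 active = mean inhibition across replicates of 60% or more, whatever share of single replicates reaches that level; inconclusive = some that reach 60%, reason not given; inactive = mean inhibition across replicates below 60%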
TROY signal inh – inhibitors of TROY-dependent NF-kB signaling. Q293 LMP1-TROYcd NF-kB luciferase reporter, 4 h. inhibition, % at 10 µM. 360,000 tested, 0.98% active. AID 1347056;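 active = compounds whose plate-normalised and pattern-corrected inhibition of the luciferase reporter signal at the single screening dose is 50% or more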
TWEAK Fn14 block – TWEAK-Fn14 signaling inhibition. TWEAK-stimulated Fn14 reporter cells, luciferase luminescence, 8 h. inhibition, % at 10 µM. 360,000 tested, 2% active. AID 1159606; in the data active = inhibition above about 50%
EBV LMP1 NFkB – inhibitors of Epstein-Barr LMP1-induced NF-kappaB reporter; LMP1-induced NF-kappaB luciferase reporter cells, luminescence; inhibition, % at 12.5 µM; 350,000 tested, 0.69% active; in the data active = inhibition above about 41%; inconclusive = no clear call, values can overlap the other calls
LGR2 antag – inhibitors of bursicon-induced Drosophila LGR2 receptor cAMP signaling; AID 720647; 380,000 tested, 0.35% active; inhibition, % at 9.99 µM; HEK293 LGR2, CRE-luciferase, bursicon-stimulated, 4 h;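 active = drop in luminescence signal, shown as inhibition above about 50% in the replicate tests, limit read from the data, passing the limit was not always enough; inconclusive = probably only some replicates passing the limit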;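 note: agonist challenge used bursicon conditioned medium at about half maximal strength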
A number is an active result; ! = repeats disagree.

For Cc1c(NC(=O)c2ccc([N+](=O)[O-])o2)cccc1-c1nc2ncccc2o1 the results were MITF TRPM1 HTS inactive, MITF TRPM1 inh 77.7, TROY signal inh inactive, TWEAK Fn14 block inactive, EBV LMP1 NFkB inactive and LGR2 antag inactive.
Screening O=C(N/N=C/c1ccsc1)c1ccc2c(c1)OCO2 returned MITF TRPM1 HTS 86, MITF TRPM1 inh inactive, TROY signal inh inactive, TWEAK Fn14 block inactive, EBV LMP1 NFkB inactive and LGR2 antag inactive.
CCOC(=O)/C(=C\c1ccc(Cl)cc1)c1nc2sc(C)c(C)c2c(=O)[nH]1 was read as MITF TRPM1 HTS inactive, MITF TRPM1 inh 78, TROY signal inh 53, TWEAK Fn14 block 104, EBV LMP1 NFkB inactive and LGR2 antag inactive.
Screening CC(C)NC(=O)Nc1cccc2c1O[C@@H](CN(C)Cc1ccc3c(c1)OCO3)[C@@H](C)CN([C@@H](C)CO)C2=O returned LGR2 antag inactive.
For COc1ccccc1-c1cc2nc(NCCc3ccc(S(N)(=O)=O)cc3)ccn2n1 the results were TROY signal inh inactive, TWEAK Fn14 block inactive and LGR2 antag inactive.
C[C@@H]1CN([C@@H](C)CO)C(=O)Cc2cc(NS(=O)(=O)c3ccc(F)cc3)ccc2O[C@@H]1CN(C)C(=O)Nc1cccc2ccccc12 was read as LGR2 antag inactive.
For COc1ccc(C=C2OC(=O)C(C(C)=O)=C2O)cc1 the results were TROY signal inh inactive, TWEAK Fn14 block inactive, EBV LMP1 NFkB 50.9 and LGR2 antag inactive.
COc1ccc(-c2cc(=O)oc3cc(OCC(C)=O)ccc23)cc1 was read as MITF TRPM1 HTS inactive, MITF TRPM1 inh inactive, TROY signal inh inactive, TWEAK Fn14 block inactive, EBV LMP1 NFkB inactive and LGR2 antag inactive.
O=c1c2ccccc2nc(-c2ccco2)n1Cc1ccccc1 was read as MITF TRPM1 HTS 96.3, MITF TRPM1 inh inactive, TROY signal inh inactive, TWEAK Fn14 block inactive, EBV LMP1 NFkB inactive and LGR2 antag inactive.
For C[C@H]1CN([C@@H](C)CO)C(=O)c2cc(NS(=O)(=O)c3ccc(F)cc3)ccc2O[C@@H]1CN(C)C the results were LGR2 antag inactive.
`COc1ccc(C2c3c(ncn(CCCN4CCOCC4)c3=N)Oc3ccc4ccccc4c32)cc1OC` (stereo not given) gave MITF TRPM1 HTS inactive, MITF TRPM1 inh 80, TROY signal inh inactive, TWEAK Fn14 block inactive and EBV LMP1 NFkB inactive.
Screening CN1CCCN(Cc2ccccc2Br)CC1 returned MITF TRPM1 inh inactive, TROY signal inh inactive, TWEAK Fn14 block inactive, EBV LMP1 NFkB inactive and LGR2 antag inactive.
Screening C#CC[N+](C)(C)CCCCCCCCCC returned MITF TRPM1 HTS inactive, MITF TRPM1 inh inactive, TROY signal inh inactive, TWEAK Fn14 block inactive and EBV LMP1 NFkB inactive.
For CC(C)CC(=O)Nc1ccc2oc(-c3cccnc3)nc2c1 the results were MITF TRPM1 HTS inactive, MITF TRPM1 inh inactive, TROY signal inh inactive, TWEAK Fn14 block inactive, EBV LMP1 NFkB inactive and LGR2 antag inactive.
Screening Cc1nc2sc(C(N)=O)c(N)c2c2c1CCCC2 returned MITF TRPM1 HTS inactive, MITF TRPM1 inh inactive, TROY signal inh inactive, TWEAK Fn14 block inactive, EBV LMP1 NFkB 51 and LGR2 antag inactive.
C[C@H](NC(=O)C[C@H]1CC[C@H](NC(=O)c2cccnc2)[C@@H](CO)O1)c1ccccc1 was read as LGR2 antag inactive.
CC(C)(C)c1ccc(/C=N/Nc2ccc(C(=O)O)cc2)cc1 was read as MITF TRPM1 HTS inactive, MITF TRPM1 inh 89, TROY signal inh 59, TWEAK Fn14 block 93, EBV LMP1 NFkB inactive and LGR2 antag 58.
`COc1ccc(N(CC(=O)Nc2ccc3c(c2)OCO3)S(C)(=O)=O)c(OC)c1` gave MITF TRPM1 inh inactive, TROY signal inh inactive, TWEAK Fn14 block inactive and EBV LMP1 NFkB inactive.
For COc1ccc(-c2cc(C(=O)O)no2)cc1 the results were MITF TRPM1 HTS inactive, MITF TRPM1 inh inactive, TROY signal inh inactive, TWEAK Fn14 block inactive, EBV LMP1 NFkB inactive and LGR2 antag inactive.
For C[C@@H]1CN([C@H](C)CO)C(=O)Cc2cc(NS(=O)(=O)c3ccc(F)cc3)ccc2O[C@H]1CN(C)S(=O)(=O)c1cccs1 the results were LGR2 antag inactive.

Assay outcomes deposited in PubChem by several laboratories.
